Among the data in PubChem BioAssay (NCI) are growth values, retold here.

Compounds without any hit were thinned out: in the full panel of roughly 83,000, 20% have a hit.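 The endpoint reported here, percent growth, reads 100 for growth as untreated, 0 for no net growth and -100 for all cells dead.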 Values without a mark were called inactive. Calls of active or inactive are those of the source. The calls were made as follows: active = growth percent below 10; inactive = the rest.

Among the test systems are NCI-H23 lung; NCI-H226 lung; NCI-H322M lung; NCI-H460 lung; HOP-92 NSCLC; NCI-H522 lung; A549/ATCC NSCLC; 786-0 renal; COLO 205 colon; HOP-62 NSCLC.
Common to all, as to test: NCI-60 one-dose screen, 48 h (100 = growth as untreated, 0 = no growth, -100 = all killed)
Common to all, as to conditions: 10 µM unless noted

For `N#Cc1c(N)nc(Cl)c(C#N)c1C(=O)c1ccccc1`, the growth in the assay with NCI-H23 lung was 67%; in the assay with NCI-H226 lung, 87.9%; in the assay on NCI-H322M lung it was 96.5%; in the assay on NCI-H460 lung, 61.5%; with HOP-92 NSCLC, 74.2%; in the assay with NCI-H522 lung it was 39.1%. The growth in the assay with A549/ATCC NSCLC was 70.9%; in the assay with 786-0 renal it was 37.8%; in the assay on COLO 205 colon it was 61.6%.

For `COc1ccc(C[C@H](N)C(=O)N[C@@H]2[C@@H](CO)OC(n3cnc4c(N(C)C)ncnc43)[C@@H]2O)cc1` (stereo not given in full), the growth with NCI-H23 lung is -39.4% (active); in the assay on NCI-H226 lung, -65.2% (active); with NCI-H322M lung it was -65.2% (active); in the assay with NCI-H460 lung, -67% (active); in the assay with HOP-92 NSCLC, -67.1% (active); in the assay with NCI-H522 lung, -68.7% (active). The results for the growth in the assay on A549/ATCC NSCLC, in the assay on 786-0 renal and in the assay with COLO 205 colon were -57.9% (active), -87.6% (active) and -63.2% (active), respectively.

For the compound `S=C=NP1(N=C=S)=NP(N=C=S)(N=C=S)=NP(N=C=S)(N=C=S)=NP(N=C=S)(N=C=S)=N1` (stereo not given), the growth is 97.7% with NCI-H23 lung; 94% with NCI-H226 lung; 80.9% in the assay with NCI-H322M lung; 111% in the assay on NCI-H460 lung; 93.2% with HOP-92 NSCLC; 72.2% in the assay with NCI-H522 lung. In addition, the growth in the assay on A549/ATCC NSCLC was 79.2%; in the assay on 786-0 renal, 89.4%; in the assay on COLO 205 colon, 118%.

In the case of `CN(C)c1ccc(/C=N/n2c(-c3cc(F)c(Cl)cc3Cl)nn(CN3CCOCC3)c2=S)cc1`, the growth in the assay with NCI-H23 lung was 101%; in the assay with NCI-H226 lung, 97.2%; with HOP-62 NSCLC, 87.1%; in the assay with NCI-H460 lung it was 121%; in the assay on HOP-92 NSCLC, 75.2%; with NCI-H522 lung, 74.1%. The growth was 101% with A549/ATCC NSCLC, 101% with 786-0 renal and 108% with COLO 205 colon.

Turning to `COc1cc(/C=C2/Oc3cc4occc4c(OC)c3C2=O)ccc1OCC(=O)Nc1ccncc1`, the growth in the assay on NCI-H23 lung was 94.1%; in the assay on NCI-H226 lung it was 95%; in the assay on HOP-62 NSCLC it was 85.7%; with NCI-H460 lung it was 104%; in the assay with HOP-92 NSCLC, 97.4%; in the assay with NCI-H522 lung it was 85.4%. The growth is 101% in the assay on A549/ATCC NSCLC, 101% with 786-0 renal and 107% with COLO 205 colon.

For `CCN(CC)CCNCC(O)Cc1ccc(OC)cc1` (stereo not given), the growth with NCI-H23 lung was 103%; with NCI-H226 lung it was 90.5%; in the assay with HOP-62 NSCLC it was 102%; with NCI-H460 lung, 107%; in the assay with HOP-92 NSCLC, 81.4%; with NCI-H522 lung, 66.1%. For the same compound, the growth is 96% with A549/ATCC NSCLC, 98.5% in the assay with 786-0 renal and 111% in the assay on COLO 205 colon.

For `CC(C)(C)C(=O)Nc1nc2c(s1)CCc1ccn(S(=O)(=O)c3ccccc3)c1-2`, the growth is 82.5% in the assay with NCI-H23 lung; 92.4% in the assay with NCI-H226 lung; 93.4% with HOP-62 NSCLC; 96.2% with NCI-H460 lung; 96.2% in the assay on HOP-92 NSCLC; 66.7% in the assay with NCI-H522 lung. Also, the growth with A549/ATCC NSCLC is 76.6%; in the assay with 786-0 renal, 81.8%; with COLO 205 colon it was 112%.

With `CC(C)C1(C(C)C)NC(=O)NC1=O`, the growth is 99.2% in the assay with NCI-H23 lung; 102% in the assay on NCI-H226 lung; 96.6% in the assay on HOP-62 NSCLC; 99.9% in the assay on NCI-H460 lung; 93.2% in the assay on HOP-92 NSCLC; 94.8% in the assay on NCI-H522 lung. The growth with A549/ATCC NSCLC was 101%; in the assay with 786-0 renal it was 101%; in the assay with COLO 205 colon, 117%.

On to `CN[C@@H](CCCNC(N)=NC/C=C(/C)CCC=C(C)C)C(=O)N(C)[C@@H](CCCNC(N)=NCC=C(C)C)C(=O)N[C@H](C)[C@H](OS(=O)(=O)O)c1ccc(OS(=O)(=O)O)c(COS(=O)(=O)O)c1`, for which the growth in the assay with NCI-H23 lung is 99.9%; in the assay with NCI-H226 lung it was 89.1%; in the assay with HOP-62 NSCLC, 102%; in the assay on NCI-H460 lung, 110%; with HOP-92 NSCLC it was 100%; in the assay on NCI-H522 lung, 83.9%. Moreover, the growth in the assay on A549/ATCC NSCLC was 89.7%; in the assay on 786-0 renal it was 97.1%; in the assay on COLO 205 colon, 108%.

In the case of `COc1ccc(Cl)cc1NC(=O)c1cc2c(n1C)-c1nc(NC(=O)C(C)(C)C)sc1CC2`, the growth was 87.8% with NCI-H23 lung; 89.6% in the assay with NCI-H226 lung; 76.4% in the assay on HOP-62 NSCLC; 98.1% in the assay on NCI-H460 lung; 67.9% with HOP-92 NSCLC; 69% in the assay with NCI-H522 lung. Besides, the growth is 77.2% with A549/ATCC NSCLC, 94.7% in the assay on 786-0 renal and 97.7% with COLO 205 colon.

As to `CC(C)(C)OC(=O)N1CC(Cn2cc(C(F)(F)F)c3c(Cl)ncnc32)C1`, the growth in the assay on NCI-H23 lung is -68.9% (active); in the assay on NCI-H226 lung, 63.8%; in the assay on HOP-62 NSCLC it was -83.7% (active); in the assay with NCI-H460 lung, -59% (active); with HOP-92 NSCLC, -64.5% (active); with NCI-H522 lung, 39.9%. The growth is 5.78% (active) with A549/ATCC NSCLC, 107% in the assay with 786-0 renal and 63.8% in the assay on COLO 205 colon.

For the compound `CCNc1ncnc2n[nH]nc12`, the growth was 96.9% in the assay on NCI-H23 lung; 90.8% with NCI-H226 lung; 95.7% in the assay on HOP-62 NSCLC; 103% with NCI-H460 lung; 83.1% in the assay on HOP-92 NSCLC; 93.2% with NCI-H522 lung. For the same compound, the growth was 91.1% in the assay with A549/ATCC NSCLC, 96.1% in the assay with 786-0 renal and 105% with COLO 205 colon.

With `COc1ccccc1N1CCN(CCCOc2ccc(OCCCN3CCN(c4ccccc4OC)CC3)c(C(=O)c3cc(OC)c(OC)c(OC)c3)c2)CC1`, the growth in the assay with NCI-H226 lung was 111%; with NCI-H322M lung it was 96.5%; with HOP-62 NSCLC, 113%; in the assay on NCI-H460 lung, 115%; in the assay on HOP-92 NSCLC it was 94.2%; with NCI-H522 lung, 106%. For the same compound, the growth in the assay on A549/ATCC NSCLC is 109%; in the assay on 786-0 renal it was 105%; in the assay on COLO 205 colon it was 99.5%.

For the compound `CC(=O)O[C@@H]1[C@@H](OC(C)=O)[C@H](OC(C)=O)CO[C@H]1Nc1cccc2ccccc12`, the growth with NCI-H23 lung is 94.8%; in the assay on NCI-H226 lung it was 97.2%; in the assay with HOP-62 NSCLC it was 94.1%; in the assay on NCI-H460 lung, 98%; in the assay on HOP-92 NSCLC, 104%; with NCI-H522 lung, 68.3%. For the same compound, the growth was 102% in the assay on A549/ATCC NSCLC, 107% in the assay with 786-0 renal and 99.7% in the assay on COLO 205 colon.

Consider `Cc1cn(C2CC(F)C(CO)O2)c(=O)[nH]c1=O` (stereo not given), for which the growth was 90.3% in the assay on NCI-H23 lung; 95.9% in the assay on NCI-H226 lung; 88.4% with HOP-62 NSCLC; 51.8% in the assay on NCI-H460 lung; 69% in the assay with HOP-92 NSCLC; 86% in the assay with NCI-H522 lung. The growth was 84.7% with A549/ATCC NSCLC, 87.3% with 786-0 renal and 116% in the assay on COLO 205 colon.
